This passage reports z-score and composite z-score results from PubChem BioAssay.

Test [1] can be described thus: optical density shifts of acrAB sulA E. coli – strain DRC41, OD650, 48 h, E. coli filamentation inducer project, primary screen (AID 1152).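 Also: E. coli MC1000 strain DRC41 lacking acrAB efflux pump and sulA.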 The following applies: higher = more signal, called active from +8 up or from −8 down.
Test [2] is described as follows: probe aLefty1 binding on compound microarray – biochemical, small-molecule microarray, 635/667 nm fluorescence, primary screen (AID 1153).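 Also: score merges spot fluorescence with signal-to-noise ratio from the scanned slide images.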 The following applies: higher = more signal.
A short description of test [3]: plasmodial surface anion channel blockers, osmotic lysis – cell-based, P. falciparum Indochina, OD700, 1 h, primary screen (AID 1154). The following applies: P. falciparum Indochina infected RBC osmotic lysis, higher = more signal, called active from +8 up or from −8 down.
The nature of test [4]: plasmodial surface anion channel blockers, osmotic lysis – cell-based, P. falciparum Indochina, OD700, 2 h, primary screen (AID 1155).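 Also: lysis reports solute entry through the parasite surface anion channel PSAC.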 The following applies: P. falciparum Indochina infected erythrocytes, higher = more signal, called active from +8 up or from −8 down.
A short description of test [5]: changes in parasitized red cell lysis, either direction – P. falciparum Indochina, OD700, 3 h, PSAC antagonist project, primary screen (AID 1156). The following applies: P. falciparum-infected erythrocytes, osmotic lysis, higher = more signal, called active from +8 up or from −8 down.
Test [6] can be described thus: plasmodial surface anion channel blockers, osmotic lysis – cell-based, P. falciparum Indochina, OD700, 18 h, primary screen (AID 1157). The following applies: P. falciparum Indochina infected erythrocytes, osmotic lysis OD700, 18 h; higher = more signal, called active from +8 up or from −8 down.
Test [7] in a line: S6 kinase pathway phospho-S6 level changes – cell-based, A549, cytoblot, luminescence, serum-stimulated, primary screen (AID 1158).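 Also: serum-stimulated A549 lung adenocarcinoma cells; signal is phosphorylated S6 detected by cytoblot immunostaining with HRP secondary.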 The following applies: 5 h, higher = more signal.
Test [8] addresses NADPH oxidase 2 (Homo sapiens) (UniProt P04839). The test is described as follows: compounds shifting NOX2 Amplex Red fluorescence – cell-based, HEK293-NOX2, PMA-stimulated, NOX inhibitor project, primary screen (AID 1159). Also: test concentration not given here. The following applies: 45 min, higher = more signal, called active from +8 up or from −8 down.
The target in test [9] is NADPH oxidase 4 (Homo sapiens) (UniProt Q9NPH5). The test is described as follows: compounds shifting NOX4 Amplex Red fluorescence – cell-based, HEK293-NOX4, tetracycline-induced, NOX inhibitor project, primary screen (AID 1160). The following applies: HEK293-NOX4, Amplex Red H2O2 fluorescence, 45 min; higher = more signal, called active from +8 up or from −8 down.
Sequence of NADPH oxidase 4 (Homo sapiens) (Q9NPH5 whole entry, looked up): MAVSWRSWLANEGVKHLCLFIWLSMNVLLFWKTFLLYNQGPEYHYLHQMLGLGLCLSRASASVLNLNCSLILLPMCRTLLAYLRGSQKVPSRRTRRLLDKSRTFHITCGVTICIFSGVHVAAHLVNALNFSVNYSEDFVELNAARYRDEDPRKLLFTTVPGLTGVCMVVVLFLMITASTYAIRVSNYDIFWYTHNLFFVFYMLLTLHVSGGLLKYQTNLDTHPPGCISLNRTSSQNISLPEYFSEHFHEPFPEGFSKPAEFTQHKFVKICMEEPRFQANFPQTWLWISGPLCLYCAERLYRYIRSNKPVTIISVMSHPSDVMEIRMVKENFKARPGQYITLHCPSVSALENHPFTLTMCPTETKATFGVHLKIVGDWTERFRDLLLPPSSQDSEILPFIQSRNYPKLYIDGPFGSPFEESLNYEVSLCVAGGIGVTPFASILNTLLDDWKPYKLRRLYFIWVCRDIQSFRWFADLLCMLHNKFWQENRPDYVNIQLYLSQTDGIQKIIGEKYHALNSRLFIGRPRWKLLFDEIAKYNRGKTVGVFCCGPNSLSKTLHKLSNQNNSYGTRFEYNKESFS
In test [10] the target is NADPH oxidase 5 (Homo sapiens) (UniProt Q96PH1). The test is described as follows: compounds shifting NOX5 Amplex Red fluorescence – cell-based, HEK293-NOX5, NOX inhibitor project, primary screen (AID 1161). The following applies: HEK293-NOX5, ionomycin, 45 min, higher = more signal.
Sequence of NADPH oxidase 5 (Homo sapiens) (Q96PH1 whole entry, looked up): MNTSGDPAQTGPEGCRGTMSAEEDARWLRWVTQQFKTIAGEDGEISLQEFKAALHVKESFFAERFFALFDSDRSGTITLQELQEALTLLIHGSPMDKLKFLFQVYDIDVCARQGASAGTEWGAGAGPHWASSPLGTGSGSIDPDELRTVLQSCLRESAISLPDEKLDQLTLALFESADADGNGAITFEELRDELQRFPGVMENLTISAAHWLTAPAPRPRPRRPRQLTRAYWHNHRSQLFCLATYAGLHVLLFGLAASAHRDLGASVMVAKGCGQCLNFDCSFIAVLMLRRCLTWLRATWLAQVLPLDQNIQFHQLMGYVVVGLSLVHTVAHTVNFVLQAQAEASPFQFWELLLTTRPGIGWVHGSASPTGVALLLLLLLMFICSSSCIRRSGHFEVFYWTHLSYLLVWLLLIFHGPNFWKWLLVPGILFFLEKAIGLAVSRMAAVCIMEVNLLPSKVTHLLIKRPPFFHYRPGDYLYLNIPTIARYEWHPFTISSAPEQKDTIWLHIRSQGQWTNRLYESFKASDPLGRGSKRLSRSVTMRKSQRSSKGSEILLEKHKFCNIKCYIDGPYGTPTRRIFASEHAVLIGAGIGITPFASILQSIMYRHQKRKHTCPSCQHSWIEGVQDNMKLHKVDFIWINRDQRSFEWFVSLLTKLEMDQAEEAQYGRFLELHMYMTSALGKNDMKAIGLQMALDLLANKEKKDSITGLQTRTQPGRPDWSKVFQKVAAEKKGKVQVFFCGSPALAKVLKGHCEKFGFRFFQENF
A short description of test [11]: compound effects on lung adenocarcinoma cell viability – A549, calcein-AM fluorescence, 48 h, basal, profiling panel (AID 1162). Also: test concentration not given here. The following applies: higher = more signal.
Test [12] is described as follows: compound effects on differentiated 3T3-L1 adipocyte viability – cell-based, 3T3-L1 adipocytes, calcein-AM fluorescence, 48 h, basal, profiling panel (AID 1163). Also: test concentration not given here. The following applies: 3T3-L1 adipocytes viability, higher = more signal.
The nature of test [13]: compound effects on hepatocellular carcinoma cell viability – HepG2, calcein-AM fluorescence, 48 h, basal, profiling panel (AID 1164). Also: test concentration not given here. The following applies: higher = more signal.
Test [14] can be described thus: compound effects on multiple myeloma cell viability – MM1S, calcein-AM fluorescence, 48 h, basal, profiling panel (AID 1165).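 Also: viability of MM1S multiple myeloma cells under basal unstimulated conditions; test concentration not given here.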 The following applies: higher = more signal.
The nature of test [15]: calcein-AM signal in unstimulated myeloma cells – cell-based, calcein-AM fluorescence, 48 h, PK04 Diversity Set, profiling panel (AID 1166).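 Also: cells grown under basal conditions without added stimulus; test concentration not given here.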 The following applies: RPMI8226 myeloma viability, higher = more signal.
A short description of test [16]: JC-1 mitochondrial signal, unstimulated HepG2 cells – cell-based, JC-1 fluorescence, 24 h, 100 nL compound, profiling panel (AID 1167). Also: test concentration not given here. The following applies: HepG2 mitochondrial potential, higher = more signal.
Test [17] can be described thus: JC-1 mitochondrial signal, unstimulated adipocytes – cell-based, JC-1 fluorescence, 3T3-L1 adipocytes, 24 h, 100 nL compound, profiling panel (AID 1168). Also: test concentration not given here. The following applies: JC-1 mitochondrial fluorescence, higher = more signal, called active from +8 up or from −8 down.
The nature of test [18]: JC-1 mitochondrial signal, unstimulated myeloma cells – cell-based, JC-1 fluorescence, RPMI8226, 24 h, 100 nL compound, profiling panel (AID 1169). Also: test concentration not given here. The following applies: JC-1 mitochondrial potential fluorescence, higher = more signal.
Test [19] in a line: JC-1 mitochondrial signal, unstimulated MM1S myeloma – cell-based, JC-1 fluorescence, 24 h, 100 nL compound, profiling panel (AID 1170). Also: test concentration not given here. The following applies: MM1S mitochondrial potential, higher = more signal.
A short description of test [20]: resazurin metabolic signal in A549 cells – cell-based, resazurin fluorescence, 24 h, PK04 Diversity Set, profiling panel (AID 1171). Also: test concentration not given here. The following applies: A549 viability, higher = more signal, called active from +8 up or from −8 down. For orientation: Alamar Blue is a resazurin reagent that responds to reducing activity.

Active and inactive are the calls of the source.

Sequence of NADPH oxidase 2 (Homo sapiens) (P04839 whole entry, looked up): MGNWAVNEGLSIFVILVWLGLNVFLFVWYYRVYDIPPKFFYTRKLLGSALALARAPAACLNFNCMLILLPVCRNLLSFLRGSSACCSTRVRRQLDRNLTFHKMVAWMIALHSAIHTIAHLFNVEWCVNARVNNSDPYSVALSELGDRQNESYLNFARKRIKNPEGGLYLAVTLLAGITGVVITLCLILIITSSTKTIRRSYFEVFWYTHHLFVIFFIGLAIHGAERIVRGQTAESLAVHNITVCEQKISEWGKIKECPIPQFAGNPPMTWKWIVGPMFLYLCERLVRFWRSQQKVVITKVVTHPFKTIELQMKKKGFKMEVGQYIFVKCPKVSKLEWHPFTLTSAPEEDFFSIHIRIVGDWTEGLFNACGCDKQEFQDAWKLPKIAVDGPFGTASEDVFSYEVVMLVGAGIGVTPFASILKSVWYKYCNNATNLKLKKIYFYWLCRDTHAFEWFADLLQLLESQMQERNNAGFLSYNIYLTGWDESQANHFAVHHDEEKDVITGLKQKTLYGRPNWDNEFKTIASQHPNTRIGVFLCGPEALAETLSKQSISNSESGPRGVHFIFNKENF

`CN(C)CCCCNC(=O)[C@H]1C[C@H]2C(=O)N3CCC[C@H]3C(=O)N2[C@H]1c1cccc(OCCO)c1`: the z-score in test [1] was -0.019 (inactive); in test [3], 2.99 (inactive); in test [4], 0.502 (inactive); in test [5], 0.348 (inactive); in [6], 0.178 (inactive); in test [7] it was -0.0038. Also, the z-score in test [8] was 0.787 (inactive); in test [9] it was 1.37 (inactive); in test [10], 0.803; in test [11], -0.893; in [12], -0.0471; in [13] it was -0.458. Besides, the z-score in [14] was 0.123; in test [15], 0.291; in test [16], -1.05; in [17] it was 0.119 (inactive); in [18] it was 0.712; in test [19], 0.0655. Moreover, in test [20], the z-score was 0.677 (inactive). Moreover, in test [2], the composite z-score came out at 0.517.

As for `C=CCC(OC(C)=O)[C@@H]1[C@@H](N(Cc2cccc3ccccc23)C(=O)Cc2ccc(OC)cc2)c2cc(OCCCO)ccc2N1C(=O)Cc1ccc2ccccc2c1` (stereo not given in full), the z-score in test [1] is -0.504 (inactive); in test [3], 2.18 (inactive); in test [4] it was 0.0026 (inactive); in test [5], 1.42 (inactive); in test [6], -0.0843 (inactive); in test [7] it was 0.909. Further, the z-score in [8] was -2.23 (inactive); in [9], -0.887 (inactive); in [10] it was -1.91; in test [11] it was -0.105; in [12], 0.759; in test [13], -0.472. Besides, the z-score in test [14] is 0.0986; in test [15] it was -1.36; in [16] it was 3; in test [17] it was -0.199 (inactive); in [18], -0.226; in [19], 0.0724. Besides, the z-score in test [20] was 0.719 (inactive). This molecule also returned a composite z-score in [2] of 0.285.

Consider `C=CCN1C(=O)[C@@]2(O[C@@H](CCn3cc([C@H](O)c4ccccc4)nn3)[C@H]([Si](C)(C)c3ccc(OC)cc3)[C@H]2C)c2cc(N3C(=O)c4cccc5cccc3c45)ccc21`, for which the z-score was -0.851 (inactive) in [1]; 4.77 (inactive) in test [3]; 1.81 (inactive) in test [4]; 0.519 (inactive) in [5]; 1.31 (inactive) in [6]; 0.075 in test [7]. For the same molecule, the z-score in test [8] is 0.962 (inactive); in test [9], 1.57 (inactive); in test [10] it was 2.52; in test [11], 0.248; in [12], -0.0484; in [13], -1.93. The z-score is -1.87 in test [14]; -4.04 in test [15]; 0.319 in test [16]; -0.127 (inactive) in test [17]; -0.929 in test [18]; -1.37 in test [19]. Also, the z-score in test [20] was -1.94 (inactive). The composite z-score in test [2] is -0.101.

As for `COCCCNC(=O)[C@@]1(CCS(=O)(=O)c2ccccc2)COC(c2ccc(OCCCO)cc2)=N1`, the z-score in test [1] was 1.08 (inactive); in [3], 29.2 (active); in [4], 24.6 (active); in test [5], 0.764 (inactive); in [6], 4.31 (inactive); in test [7] it was -0.131. For the same molecule, the z-score was -0.556 (inactive) in test [8]; 0.25 (inactive) in test [9]; 0.0637 in test [10]; -0.222 in [11]; 1.11 in test [12]; -0.771 in test [13]. In addition, the z-score in [14] was -0.181; in [15] it was -0.49; in [16], -0.903; in test [17] it was -0.736 (inactive); in test [18], -0.249; in test [19], -0.0725. Also, the z-score in [20] was -0.468 (inactive). The same molecule returned a composite z-score in test [2] of 0.87.
